# According to PubChem BioAssay:
# Calls of active or inactive are those of the source.
# Columns and labels:
# [1] = compounds binding Alexa647 anti-His antibody – biochemical, small-molecule microarray, 635 nm fluorescence, artefact control for SMM control protein annotation, primary screen (AID 1128); conditions: higher = more signal;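 also: score merges feature fluorescence with signal-to-noise for each printed compound spot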
# [2] = system: Human papillomavirus type 1a E7 protein (residues 1-88); assay: HPV1a E7 small-molecule binders, primary screen, biochemical, small-molecule microarray, residues 1-88, 635 nm (AID 1129); conditions: small-molecule microarray binding, fluorescence 635 nm; higher = more signal
# [3] = biological target: Focal adhesion kinase 1 (Homo sapiens) (UniProt Q05397); assay: PTK2 protein binding on printed compound slides – biochemical, small-molecule microarray, 635/667 nm fluorescence, BSA, DTT, primary screen (AID 1130); conditions: 635 nm fluorescence, higher = more signal;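 also: composite of spot emission at 667 nm and signal to noise over triplicate slides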
# [4] = system: Fibrinogen (Alexa647-labelled); assay: Alexa647-fibrinogen binding to printed small molecules – biochemical, small-molecule microarray, 635/667 nm fluorescence, artefact control for SMM control-protein annotation, profiling panel (AID 1131); conditions: fibrinogen-A647 binding fluorescence, higher = more signal;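 also: z-score merges 667 nm fluorescence with per-spot signal-to-noise over triplicate slides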
# [5] = biological target: Follistatin (Homo sapiens) (UniProt P19883); assay: FST protein binding to printed compounds – biochemical, small-molecule microarray, 635/667 nm fluorescence, primary screen (AID 1132); conditions: 635 nm fluorescence, higher = more signal
# [6] = biological target: Fibroblast growth factor 2 (Homo sapiens) (UniProt P09038); assay: basic fibroblast growth factor binding to printed compounds – biochemical, small-molecule microarray, 635/667 nm fluorescence, primary screen (AID 1133); conditions: FGF2, fluorescence 635/667, higher = more signal
# [7] = JC-1 mitochondrial potential readout, lung cancer cells – cell-based, A549, JC-1 fluorescence, basal, 24 h, 100 nL, profiling panel (AID 1138); conditions: higher = more signal;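 also: A549 lung adenocarcinoma cells under basal conditions with no added stimulus; test concentration not given here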
# Lefty1 = Lefty1 protein binding to printed compounds – biochemical, small-molecule microarray, 635/667 nm fluorescence, primary screen (AID 1139); conditions: fluorescence 635/667, higher = more signal
# [8] = system: wheat germ agglutinin (Triticum aestivum), Alexa647-labelled; assay: Alexa647-WGA lectin binding to printed small molecules – biochemical, small-molecule microarray, 635/667 nm fluorescence, artefact control for SMM control-protein annotation, profiling panel (AID 1140); conditions: WGA-A647 binding, 635 nm fluorescence, higher = more signal;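 also: score merges 667 nm feature emission with signal to noise over triplicate slides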
# [9] = biological target: Luciferin 4-monooxygenase (Photinus pyralis) (UniProt P08659); assay: inhibition of purified Photinus pyralis luciferase – biochemical, luminescence, purified enzyme, 2006 set, primary screen (AID 1141); conditions: purified firefly luciferase, SteadyGlo luminescence, 30 min; higher = more signal, called active from +8 up or from −8 down;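 also: cell-free assay with purified firefly luciferase at 100 ng per well in PBS; test concentration not given here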
# Chain of Luciferin 4-monooxygenase (Photinus pyralis) (P08659 whole entry, looked up): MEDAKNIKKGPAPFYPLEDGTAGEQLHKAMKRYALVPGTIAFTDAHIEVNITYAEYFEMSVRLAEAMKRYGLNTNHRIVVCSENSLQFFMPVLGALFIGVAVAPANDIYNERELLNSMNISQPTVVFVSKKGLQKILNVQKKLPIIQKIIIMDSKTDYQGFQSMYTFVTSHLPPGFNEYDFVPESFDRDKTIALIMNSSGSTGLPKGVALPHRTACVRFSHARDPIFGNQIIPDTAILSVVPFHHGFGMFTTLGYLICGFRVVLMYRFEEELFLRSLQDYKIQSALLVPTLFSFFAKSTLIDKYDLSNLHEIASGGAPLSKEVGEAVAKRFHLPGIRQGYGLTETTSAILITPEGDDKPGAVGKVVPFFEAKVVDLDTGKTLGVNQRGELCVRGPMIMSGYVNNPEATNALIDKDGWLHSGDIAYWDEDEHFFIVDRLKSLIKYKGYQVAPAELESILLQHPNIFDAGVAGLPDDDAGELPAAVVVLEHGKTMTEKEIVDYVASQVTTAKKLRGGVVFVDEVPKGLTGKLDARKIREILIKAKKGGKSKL
# Chain of Follistatin (Homo sapiens) (P19883 whole entry, looked up): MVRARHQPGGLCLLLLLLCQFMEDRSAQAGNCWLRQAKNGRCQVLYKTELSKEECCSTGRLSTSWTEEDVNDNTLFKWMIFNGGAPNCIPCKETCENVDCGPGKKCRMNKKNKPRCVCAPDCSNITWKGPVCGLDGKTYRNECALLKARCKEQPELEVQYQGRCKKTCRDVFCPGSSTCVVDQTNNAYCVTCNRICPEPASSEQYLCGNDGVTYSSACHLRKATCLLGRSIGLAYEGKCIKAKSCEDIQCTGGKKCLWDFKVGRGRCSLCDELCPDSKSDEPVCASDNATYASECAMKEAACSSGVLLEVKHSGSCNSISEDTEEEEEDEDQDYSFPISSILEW
# Chain of Focal adhesion kinase 1 (Homo sapiens) (Q05397 whole entry, looked up): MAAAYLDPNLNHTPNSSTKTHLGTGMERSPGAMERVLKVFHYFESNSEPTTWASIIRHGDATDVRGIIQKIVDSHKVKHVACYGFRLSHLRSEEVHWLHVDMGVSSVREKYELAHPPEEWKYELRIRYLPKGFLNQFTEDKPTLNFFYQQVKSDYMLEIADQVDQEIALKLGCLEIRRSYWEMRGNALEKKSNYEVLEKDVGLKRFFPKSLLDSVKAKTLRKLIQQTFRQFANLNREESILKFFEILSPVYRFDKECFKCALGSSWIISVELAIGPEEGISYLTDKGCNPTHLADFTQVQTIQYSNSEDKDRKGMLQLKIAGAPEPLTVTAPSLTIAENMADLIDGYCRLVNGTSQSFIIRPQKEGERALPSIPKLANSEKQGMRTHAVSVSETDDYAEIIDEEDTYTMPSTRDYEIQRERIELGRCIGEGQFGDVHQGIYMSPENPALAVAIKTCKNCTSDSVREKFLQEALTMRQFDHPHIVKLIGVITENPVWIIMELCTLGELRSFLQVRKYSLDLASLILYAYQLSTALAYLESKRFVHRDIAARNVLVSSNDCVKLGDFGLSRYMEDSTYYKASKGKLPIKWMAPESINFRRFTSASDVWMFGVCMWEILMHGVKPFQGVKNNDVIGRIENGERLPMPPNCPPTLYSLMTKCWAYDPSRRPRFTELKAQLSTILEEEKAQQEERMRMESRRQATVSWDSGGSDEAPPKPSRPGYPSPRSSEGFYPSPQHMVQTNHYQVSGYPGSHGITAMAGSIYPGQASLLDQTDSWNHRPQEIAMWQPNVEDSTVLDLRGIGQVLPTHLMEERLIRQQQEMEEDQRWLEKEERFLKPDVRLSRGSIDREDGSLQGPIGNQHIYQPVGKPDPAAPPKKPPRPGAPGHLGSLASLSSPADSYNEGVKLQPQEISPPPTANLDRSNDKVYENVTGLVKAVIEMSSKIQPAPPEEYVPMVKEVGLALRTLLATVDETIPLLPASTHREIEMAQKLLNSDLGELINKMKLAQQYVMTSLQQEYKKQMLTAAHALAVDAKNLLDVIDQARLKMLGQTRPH
# Chain of Fibroblast growth factor 2 (Homo sapiens) (P09038 whole entry, looked up): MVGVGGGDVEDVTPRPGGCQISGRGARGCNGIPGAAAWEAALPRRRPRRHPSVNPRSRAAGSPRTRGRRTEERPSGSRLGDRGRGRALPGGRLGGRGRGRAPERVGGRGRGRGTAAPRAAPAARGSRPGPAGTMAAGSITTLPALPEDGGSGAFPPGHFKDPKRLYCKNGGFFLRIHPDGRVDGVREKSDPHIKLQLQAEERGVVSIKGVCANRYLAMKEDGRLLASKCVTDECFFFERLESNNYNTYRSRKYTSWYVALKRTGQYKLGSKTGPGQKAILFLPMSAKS
Structure (SMILES),composite z-score [1],composite z-score [2],composite z-score [3],composite z-score [4],composite z-score [5],composite z-score [6],z-score [7],composite z-score (Lefty1),composite z-score [8],z-score [9]
[N-]=[N+]=NCc1ccccc1C[C@@]1(C(=O)NCCN2CCOCC2)N=C(c2ccc(OCCCO)cc2)O[C@@H]1c1ccccc1,1.42,1.18,0.444,0.947,1.23,-0.426,1.44,0.573,0.639,-1.04 (inactive)
COc1cc2c(cc1O)C(C)N(Cc1sc3ccccc3c1Cl)CC2 (stereo not given),-0.119,-1.14,-0.439,-2.68,-0.678,-1.11,0.218,-1.44,0.358,1.39 (inactive)
Cc1ccc(S[C@]2(C(=O)NC(C)C)CC(=O)N(Cc3ccccc3)[C@@H]2c2ccc(CO)cc2I)cc1,-1.01,-0.781,-0.0673,-0.771,-1.35,-0.409,1.32,-1.64,-1.09,-0.629 (inactive)
CCCCCCc1nc(Cc2cc(OC)c(OC)c(OC)c2)c(C)c2c1[Si](C(C)C)(C(C)C)OC2,0.0303,0.127,-0.38,-0.24,0.281,0.444,0.374,0.267,0.108,-0.123 (inactive)
COC(=O)[C@]1(Cc2ccccc2N=[N+]=[N-])N=C(c2ccc(OCCCO)cc2)O[C@@H]1c1ccccc1CN=[N+]=[N-],0.335,1.12,2.02,0.206,1.07,1.38,-0.199,0.182,0.0031,-0.232 (inactive)
COC(=O)C[C@H]1O[C@]2(C(=O)N(C)c3ccccc32)[C@@H](C)[C@@H]1[Si](C)(C)c1ccccc1,0.83,0.941,0.764,0.794,1.05,0.856,0.186,0.966,0.219,1.24 (inactive)
COCCOC(=O)N1C(=O)[C@@]2(c3cc(C#CCNC(N)=O)ccc31)[C@H](C(N)=O)[C@H]1C(=O)O[C@H](c3ccccc3)[C@H](c3ccccc3)N1[C@@H]2c1ccc(O)cc1,1.78,-0.767,-0.284,-0.424,0.994,0.287,0.222,0.115,-0.113,-2.19 (inactive)
C=C(C(=O)CC[C@@H](OC(=O)c1ccccc1-c1ccccc1C(=O)O)c1ccc(CO)o1)C(C)C,0.546,0.434,-0.304,0.876,1.39,1.76,0.475,1.51,0.707,-3.22 (inactive)
CCOC(=O)C[C@H]1[C@H](OC(=O)c2ccccc2-c2ccccc2)[C@@H](NC(=O)CC(C)C)c2cc(OCCCO)ccc2N1C(=O)c1ccccc1,-0.229,0.0447,-0.0647,0.24,1.01,0.583,-0.154,1.01,-0.0988,0.914 (inactive)
C[C@H]1C2[C@H](Cc3ccccc3)NC(=O)[C@]23C(=O)N[C@@H](Cc2ccccc2)C(=O)N2CCC[C@H]2C(=O)NC/C=C/CC/C=C/C3[C@@H]2O[C@]12C (stereo not given in full),0.196,0.965,-0.153,0.596,0.925,0.359,0.974,0.754,0.0255,0.527 (inactive)
CC(C)C[C@@H]1NC(=O)[C@@H]2C[C@H](C(=O)NCCCCCCNC(=O)CS)[C@H](c3ccc(O)cc3)N2C1=O,2.1,1.28,0.116,0.913,1.46,1.62,-1.16,1.41,0.907,-0.677 (inactive)
COc1ccc(-c2cc3c(c(CCc4ccccc4)n2)[Si](C(C)C)(C(C)C)O[C@H]3c2ccccc2)cn1,-0.0334,-0.547,0.16,0.285,0.432,0.0958,0.412,0.169,0.0926,-0.315 (inactive)
CC(C)N1CC=CC23O[C@@H]4/C=C\CCCOC(=O)C4[C@H]2C(=O)N(C(C)CO)[C@@H]3C1=O (stereo not given in full),-0.201,-0.829,-0.246,-1.91,-0.755,-1.31,0.0728,-0.246,0.33,0.281 (inactive)
C=C(COC)C(=O)CC[C@H](OC(C)=O)c1ccccc1OCCO,0.342,-0.538,0.253,-0.674,1.26,1.73,0.0429,1.13,-0.368,-1.61 (inactive)
